Bioassay records (PubChem BioAssay)
NTMT1 inh: NTMT1 methyltransferase inhibition; Q9BV86; NTMT1 MTase-Glo SAH luminescence, purified enzyme; Potency, µM (top dose mostly 114 µM), usual class: inhibitors; 59,000 tested, 2.5% active; AID 1645870; also: nearly all actives have a fitted effect of over 65% in size
GALC G270D act: galactocerebrosidase G270D activity enhancement, cell-based; P54803; 145M-Twi-hGALC-G270D cells (Twitcher mouse brain line with human GALC G270D), HMU-beta-Gal fluorescence, 48 h; Potency, µM (top dose mostly 57.5 µM), usual class: activators; 45,000 tested, 0.1% active; also: nearly all actives have a fitted effect of over 65% in size
Target sequence (P54803 whole entry G286D): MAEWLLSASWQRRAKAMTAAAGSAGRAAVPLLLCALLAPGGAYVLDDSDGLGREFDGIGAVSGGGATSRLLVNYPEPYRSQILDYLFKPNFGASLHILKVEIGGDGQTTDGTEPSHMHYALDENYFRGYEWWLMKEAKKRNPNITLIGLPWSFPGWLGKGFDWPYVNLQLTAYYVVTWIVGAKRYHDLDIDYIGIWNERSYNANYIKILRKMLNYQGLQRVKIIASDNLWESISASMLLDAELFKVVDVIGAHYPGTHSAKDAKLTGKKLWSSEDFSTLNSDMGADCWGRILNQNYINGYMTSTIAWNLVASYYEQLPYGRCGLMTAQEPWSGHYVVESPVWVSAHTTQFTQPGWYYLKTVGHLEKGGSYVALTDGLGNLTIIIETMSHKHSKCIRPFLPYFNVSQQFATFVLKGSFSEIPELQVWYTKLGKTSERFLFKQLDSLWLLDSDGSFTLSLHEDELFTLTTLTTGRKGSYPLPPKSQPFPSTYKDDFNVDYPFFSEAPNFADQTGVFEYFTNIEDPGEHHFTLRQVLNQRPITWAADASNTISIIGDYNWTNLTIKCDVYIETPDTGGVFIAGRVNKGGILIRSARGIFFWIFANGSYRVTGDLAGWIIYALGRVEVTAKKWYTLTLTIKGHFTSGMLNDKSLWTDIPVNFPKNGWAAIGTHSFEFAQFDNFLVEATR
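Fluorescence readout: HMU-β-gal cleavage by mutant GALC (0.1 mM final, citrate/phosphate pH 5.2 with 1 mg/mL taurocholate), stopped with carbonate/bicarbonate plus Triton X-100. Cells: murine Twitcher 145M-Twi expressing human G270D GALC; qHTS for activators.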
FH mod: Identification of activators of human fumarate hydratase by quantitative high-throughput screening. FH coupled MDH/diaphorase resazurin fluorescence, 15 min. Fumarate hydratase, mitochondrial (Homo sapiens), P07954. Potency, µM (titrated, usually from 79.9 µM), usual class: inhibitors. 54,000 tested, 0.22% active; also: the screen sought activators but most active calls are inhibition curves; nearly all actives have a fitted effect of over 45% in size
Sfp qHTS opt: Sfp PPTase inhibition, chemistry optimization. purified Sfp PPTase enzyme activity, qHTS. shares compounds with NTMT1 inh. 230 tested, 78% active. AID 540350. Potency, µM (series often up to 114 µM), hits mostly inhibitors
Bsub HM489 growth: Sfp PPTase inhibitors: growth inhibition of B. subtilis HM489. 220 tested, 50% active. shares compounds with NTMT1 inh. Potency, µM (highest dose often 114 µM), most hits filed as inhibitors. B. subtilis HM489 (acpS-) growth, BacTiter-Glo, 5 h
Sfp PPTase gel: inhibits B. subtilis Sfp PPTase in gel assay; purified Sfp PPTase, gel-based product detection; 220 tested, 54% active; shares compounds with NTMT1 inh; Potency, µM (doses to about 250 µM), most hits filed as inhibitors
Sfp inh gel: inhibits B. subtilis Sfp PPTase in gel-based assay | Potency, µM (series often up to 250 µM), most hits filed as inhibitors | AID 602362 | shares compounds with NTMT1 inh | purified Sfp PPTase, gel-based product detection | 45 tested, 90% active
Sfp inh SAR2: Sfp phosphopantetheinyl transferase inhibition, SAR round 2; shares compounds with NTMT1 inh; purified Sfp enzyme, PPTase activity, qHTS; Potency, µM (top dose mostly 57.1 µM), usual class: inhibitors; 230 tested, 87% active; AID 602370
hGST A1-1 inh: counter-screen for Sfp PPTase inhibitors: hGST A1-1 inhibition | 55 tested, under 10 active | Potency, µM (doses to about 114 µM), actives largely listed as inhibitors | shares compounds with NTMT1 inh | hGST A1-1 enzyme activity counter-screen, qHTS
HSD17B4 inh: counter-screen for HPGD inhibitors: human HSD17B4 inhibition | purified HSD17B4, estradiol/NAD+, NADH fluorescence | Potency, µM (titrated, usually from 57.1 µM), usual class: inhibitors | shares compounds with NTMT1 inh | 230 tested, 10% active
ALDH1A1 inh: inhibits human ALDH1A1, off-target for HPGD inhibitors. shares compounds with NTMT1 inh. recombinant ALDH1A1, NADH fluorescence, propionaldehyde/NAD+. AID 743195. 230 tested, 93% active. Potency, µM (titrated, usually from 57.1 µM), hits mostly inhibitors
NNMT counter: human NNMT inhibition, NTMT1 counter-screen; shares compounds with NTMT1 inh; 120 tested, 10% active; Potency, µM (highest dose often 57.1 µM), usual class: inhibitors; NNMT MTase-Glo luminescence, SAH detection
Each line names hits and unclear results; the compound was inactive in the other large screens (follow-up assays come after a bar, where shown); ! = not active in a repeat. The sample as a whole holds a higher share of hits than the screen did. Calls follow the shape of the dose curve; as a rule, active = well fitted curve in the direction sought with a large enough effect; inconclusive = small, poorly fitted or top-dose-only effect, or another doubt; inactive = no such curve, though single readings can be large; an effect the other way counts as inactive or inconclusive.

COc1ccc([S+](=O)([O-])N2CCCN([S+](=O)([O-])c3ccc(OC)c(N)c3)CC2)cc1N	none (no result: GALC G270D act, FH mod)
O=C(O)c1cc(-c2c(-c3ccccc3)nn3ccccc23)n[nH]c1=O	none (no result: GALC G270D act)
COc1cc(NC(=O)c2nc3ccccc3n(C)c2=O)cc(OC)c1OC	none
CCN1CCN(C(=S)c2ccc(O)cc2)CC1	none (no result: GALC G270D act, FH mod) | Sfp qHTS opt 19µM | Bsub HM489 growth inactive | Sfp PPTase gel inconclusive | Sfp inh SAR2 18µM | HSD17B4 inh inactive | ALDH1A1 inh inconclusive
CC(C)Cn1cc(NC(=O)N2CCN(c3cccc(C(F)(F)F)c3)CC2)c2ccccc2c1=O	none
COc1ccccc1NC(=O)Nc1ccc2ccccc2c1	FH mod inconclusive (no result: GALC G270D act) | NNMT counter inactive
Cc1ccc(/C=C/c2nc3ccccc3n2S(=O)(=O)c2cccc(Cl)c2)cc1	NTMT1 inh inconclusive
O=C(O[C@H]1[C@@H]2C[C@@H]3OC[C@@](O)([C@H]2[C@H](O[C@@H]2O[C@H](CO)[C@@H](O)[C@H](O)[C@H]2O)O3)[C@@H]1O)c1ccccc1	none (no result: GALC G270D act)
CC(=O)N[C@@H](CC(C)C)C(=O)N[C@@H](CCC(=O)O)C(=O)N[C@@H](CCC(=O)O)C(=O)N[C@@H](CC(=O)O)C(=O)Nc1ccc2c(C(F)(F)F)cc(=O)oc2c1	none (no result: GALC G270D act) | NNMT counter inactive
Nc1[nH]nc2nnc(-c3c(-c4ccccc4)nn4ccccc34)cc12	NTMT1 inh 8.9µM (no result: GALC G270D act) | NNMT counter 11µM
Cc1cc(O)cc2c1[C@]1(C)CC[C@H]3C(C)(C)CCC[C@]3(C)[C@H]1C2	none (no result: GALC G270D act, FH mod)
COC(=O)c1ccc([C@H]2c3[nH]c4ccccc4c3C[C@H](C(=O)OC)N2C(=O)CCl)cc1	none (no result: GALC G270D act, FH mod)
c1ccc2[nH]c(-c3ccc(NCc4ccc5c(c4)OCCO5)cc3)nc2c1	none (no result: GALC G270D act, FH mod)
COC(=O)C1=CO[C@@H](O[C@@H]2O[C@H](CO)[C@@H](O)[C@H](O)[C@H]2O)[C@H]2[C@@H]1CC(OC)O[C@@H]2C (stereo partly specified)	none (no result: GALC G270D act)
COc1cccc(NC(=S)N2CCN(c3ccc(Cl)c(Cl)c3)CC2)n1	none (no result: NTMT1 inh, GALC G270D act, FH mod) | Sfp qHTS opt inconclusive | Bsub HM489 growth inactive | Sfp PPTase gel 95µM | Sfp inh gel 107µM | Sfp inh SAR2 8.1µM | hGST A1-1 inh inconclusive | HSD17B4 inh inconclusive | ALDH1A1 inh 6.1µM
Cc1cc(C)nc(NC(=S)N2CCN(c3noc4ccccc34)CC2)c1	NTMT1 inh inconclusive (no result: GALC G270D act, FH mod) | Sfp qHTS opt 3.32µM | Bsub HM489 growth inconclusive | Sfp PPTase gel inactive | Sfp inh SAR2 2.89µM | HSD17B4 inh inactive | ALDH1A1 inh 17.1µM
COc1c2c(c(C)c3c1C(=O)OC3)O[C@@]1(C)C[C@@H](OC(C)=O)[C@]34O[C@](OC)(CC[C@]3(C)[C@H]1C2)OC4(C)C	none (no result: GALC G270D act)
Cc1cnc(-c2ccccc2C(C)C)nc1NCc1ccc(-c2nn[nH]n2)cc1	none (no result: GALC G270D act, FH mod)
CCCNc1ccc2ncc(-c3ccc4[nH]ncc4c3)n2n1	NTMT1 inh 28µM (no result: GALC G270D act) | NNMT counter 14µM
CC(C)(Nc1nc(-c2ccccc2C(F)(F)F)nc2ccccc12)c1ccc(-c2cccc(C(F)(F)F)c2)cc1	none (no result: GALC G270D act, FH mod)
Cc1cc(C)nc(NC(=S)N2CCN(c3ncccc3C#N)CC2)c1	NTMT1 inh inconclusive (no result: GALC G270D act, FH mod) | Sfp qHTS opt 0.576µM | Bsub HM489 growth inconclusive | Sfp PPTase gel inconclusive | Sfp inh SAR2 1.24µM | hGST A1-1 inh inconclusive | HSD17B4 inh inactive | ALDH1A1 inh 21.5µM
CCOC(=O)C1=CCCCC1S(=O)(=O)Nc1ccc(F)cc1Cl (stereo unspecified)	none (no result: GALC G270D act, FH mod)
Cc1ccc(O)cc1Nc1ccnc(Nc2cccc(C(N)=O)c2)n1	none (no result: GALC G270D act)
CCn1c(=O)c2cc(C(N)=O)c(N)nc2n(C2CC2)c1=O	none (no result: GALC G270D act)
CC(C)(C)OC(=O)N[C@@H](Cc1ccc(O[S+](=O)([O-])c2cccc3cnccc23)cc1)C(=O)N1CCN(Cc2ccccc2)CC1	none (no result: GALC G270D act, FH mod)
C[C@@H]1O[C@@H](O[C@@H]2[C@@H](O)[C@H](O[C@@H]3[C@@H](O)[C@@H](O)[C@H](O[C@H]4[C@H](OC(=O)[C@]56CCC(C)(C)C[C@H]5C5=CCC7[C@@]8(C)C[C@H](O)[C@H](O[C@@H]9O[C@H](C(=O)O)[C@@H](O)[C@H](O)[C@H]9O)[C@@](C)(CO)C8[C@H](O)C[C@@]7(C)[C@]5(C)CC6)OC[C@H](O)[C@@H]4O)O[C@H]3C)OC[C@H]2O)[C@H](O)[C@H](O)[C@H]1O (stereo partly specified)	none (no result: GALC G270D act)
N#Cc1ccc(CNc2nc(-c3ccccc3C(F)(F)F)nc3ccccc23)cc1	none (no result: GALC G270D act, FH mod)
Cc1ccnc(NC(=S)N2CCN(c3ccc(N)cc3)CC2)c1	NTMT1 inh inconclusive (no result: GALC G270D act, FH mod) | Sfp qHTS opt inconclusive | Bsub HM489 growth inconclusive | Sfp PPTase gel inactive | Sfp inh SAR2 10µM | HSD17B4 inh inconclusive | ALDH1A1 inh 9.6µM
O=C(c1ccc2c(c1)ncn2-c1ccccc1)N1CCCCC1	none (no result: GALC G270D act, FH mod)
CC(C)CN(C[C@@H](O)[C@H](Cc1ccccc1)NC(=O)O[C@@H]1CO[C@H]2OCC[C@H]21)S(=O)(=O)c1ccc(N)cc1	none (no result: GALC G270D act)
COc1c/c(=C2\C=c3ccccc3=N2)[nH]/c1=C/c1[nH]c(C)cc1C	none (no result: NTMT1 inh, GALC G270D act, FH mod) | NNMT counter inconclusive
CC(=O)N1CCN(c2ccc(N)cc2)CC1	none (no result: GALC G270D act, FH mod)
Oc1ccc(OCc2ccccc2)cc1	NTMT1 inh inconclusive
COc1cccc(NC(=S)N2CCN(c3ncc(C(F)(F)F)cc3Cl)CC2)n1	NTMT1 inh inconclusive (no result: GALC G270D act, FH mod) | Sfp qHTS opt inconclusive | Bsub HM489 growth inactive | Sfp PPTase gel inactive | Sfp inh SAR2 4.6µM | HSD17B4 inh inactive | ALDH1A1 inh 1.1µM
COc1ccc(CNC(=O)c2cc(-c3cncc(C)c3)ncc2-c2nccs2)nc1OC	none (no result: GALC G270D act)
Cc1ccc(Sc2ccc(N3CCC(C(=O)Nc4cc(C)cc(C)c4)CC3)nn2)cc1	none
Cc1ccnc(C(=S)N2CCN(c3cccc(C(F)(F)F)c3)CC2)c1	none (no result: GALC G270D act, FH mod) | Sfp qHTS opt inconclusive | Bsub HM489 growth inconclusive | Sfp PPTase gel inactive | Sfp inh SAR2 inconclusive | HSD17B4 inh inactive | ALDH1A1 inh 17µM
Cc1[nH]c(/C=C2\C(=O)Nc3cc(-c4ccccc4)ccc32)c(C)c1CCC(=O)O	NTMT1 inh inconclusive (no result: GALC G270D act) | NNMT counter inactive
O=C(NO)c1ccc(CC(=O)N(CCO)c2ccccc2)cc1	none (no result: GALC G270D act)
